Where “and” joins values, the source holds several entries; their conditions need not be identical. Equal entries are not always repeated. A number with no mark means an inactive call. Records with an inconclusive call do not appear. Entries that show only a call come without a potency. Calls of active or inactive are those of the source. The call rests on the fitted dose curve; in most records, active means well fitted curve in the direction sought with a large enough effect in the repeat runs; inconclusive means weak or mixed curves; inactive means no such curve, though single readings can be large; an effect the other way counts as inactive or inconclusive.
Columns and labels:
[1] = Caspase-3/7 induction in HepG2 cells by small molecules, qHTS assay (AID 1346978); further: nearly all actives have a fitted effect of over 15% in size
In short: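 Wild-type HepG2 cells (2,000/well) were settled 5 h at 37 C, 5% CO2, then exposed to compounds in DMSO for 17 h. Caspase-3/7 activity was read by luminescence 30 min after adding Caspase-Glo 3/7 reagent at room temperature.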

[2] = Caspase-3/7 induction in CHO-K1 cells by small molecules, qHTS cell viability counter screen (AID 1346979); further: nearly all actives have a fitted effect of over 35% in size; further: potency means the concentration at half of the fitted maximal effect
In short: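 CellTiter-Fluor viability check, qHTS format: wild-type CHO-K1, 16hr compound treatment, 1hr reagent incubation, fluorescence read.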

[3] = Caspase-3/7 induction in CHO-K1 cells by small molecules, qHTS assay (AID 1346980); further: nearly all actives have a fitted effect of over 15% in size
In short: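 Wild-type cells were seeded at 1,500 per well and settled 5 hr at 37 C, 5% CO2, then exposed to DMSO-dissolved compounds for 17 hr. Caspase-Glo 3/7 reagent was added, and luminescence was read after 30min at room temperature.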

[4] = Caspase-3/7 induction in HepG2 cells by small molecules, qHTS cell viability counter screen (AID 1346981); further: series mostly up to about 92 µM; nearly all actives have a fitted effect of over 30% in size
In short: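 Multiplexed with the caspase-3/7 assay: HepG2 cells, 16 hr compound treatment, CellTiter-Fluor viability detection by fluorescence.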

[5] = target: Nuclear receptor subfamily 1 group I member 2 (Homo sapiens) (UniProt O75469); assay: Human pregnane X receptor (PXR) small molecule agonists, qHTS assay (AID 1346982); further: nearly all actives have a fitted effect of over 35% in size; further: potency means the concentration at half of the fitted maximal effect
In short: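 We seeded PXR-Luc HepG2 cells in assay medium containing 5% charcoal-stripped FBS, added compounds 5 hr later, incubated 24 hr, and read luminescence with ONE-Glo reagent.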

[6] = target: Cytochrome P450 2D6 (Homo sapiens) (UniProt P10635); assay: Cytochrome P450 Family 2 Subfamily D Member 6 (CYP2D6) small molecule antagonists: luciferase reporter qHTS assay (AID 1671196); further: nearly all actives have a fitted effect of over 50% in size; further: potency means the concentration at half of the fitted maximal effect; on activity change, negative = inhibition: series mostly up to about 120 µM
In short: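 Luminescence (RLU), read 20 min after detection reagent, indicated CYP2D6 conversion of proluciferin to luciferin during a 1 h NADPH-dependent reaction at room temperature.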

[7] = target: Cytochrome P450 2C19 (Homo sapiens) (UniProt P33261); assay: Cytochrome P450 Family 2 Subfamily C Member 19 (CYP2C19) small molecule antagonists: luciferase reporter qHTS assay (AID 1671197); further: nearly all actives have a fitted effect of over 65% in size; further: potency means the concentration at half of the fitted maximal effect; on activity change, negative = inhibition: series mostly up to about 120 µM
In short: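 First, compounds are pinned into enzyme-substrate mix and held 10 min at room temperature. Second, NADPH regeneration solution is added and plates incubate 1 h at 37C. Third, detection reagent is added and luminescence read after 20 min.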

[8] = target: Cytochrome P450 2C9 (Homo sapiens) (UniProt P11712); assay: Cytochrome P450 Family 2 Subfamily C Member 9 (CYP2C9) small molecule antagonists: luciferase reporter qHTS assay (AID 1671198); further: nearly all actives have a fitted effect of over 50% in size; further: potency means the concentration at half of the fitted maximal effect; on activity change, negative = inhibition: series mostly up to about 120 µM
In short: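 CYP2C9 activity was measured with a P450-Glo proluciferin substrate. Enzyme–substrate mix was held with compound for 10 min at room temperature, then NADPH regeneration solution was added for 1 h at 37C. Luciferin product was read as luminescence.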

[9] = target: Cytochrome P450 1A2 (Homo sapiens) (UniProt P05177); assay: Cytochrome P450 Family 1 Subfamily A Member 2 (CYP1A2) small molecule antagonists: luciferase reporter qHTS assay (AID 1671199); further: nearly all actives have a fitted effect of over 50% in size; further: potency means the concentration at half of the fitted maximal effect; on activity change, negative = inhibition: series mostly up to about 120 µM
In short: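 CYP1A2 turnover of a luminogenic substrate was quantified after 1 h with NADPH regeneration at room temperature. Furafylline served as positive control.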

[10] = target: Voltage-gated inwardly rectifying potassium channel KCNH2 (Homo sapiens) (UniProt Q12809); assay: Human Ether-a-go-go-Related Gene (hERG) channel small molecule antagonists: fluorescence cell-based qHTS assay (AID 1671200);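 further: hERG-expressing U2OS cells given a thallium stimulus after FluxOR II dye loading; series mostly up to about 77 µM; nearly all actives have a fitted effect of over 50% in size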
In short: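 Kinetic two-minute fluorescence traces, sampled at 1 s, were collected following thallium stimulus of U2OS cells (1000 per well) that had been cultured overnight at 37 C and loaded with FluxOR II.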

[11] = target: Cytochrome P450 3A4 (Homo sapiens) (UniProt P08684); assay: Cytochrome P450 Family 3 Subfamily A Member 4 (CYP3A4) small molecule antagonists: luciferase reporter qHTS assay (AID 1671201); further: nearly all actives have a fitted effect of over 50% in size; further: potency means the concentration at half of the fitted maximal effect; on activity change, negative = inhibition: series mostly up to about 120 µM
In short: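 Proluciferin-to-luciferin conversion by CYP3A4, NADPH-regenerated, 1 h RT; luminescence read as RLU. Ketoconazole as control.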

[12] = Human pregnane X receptor (PXR) small molecule agonists, qHTS cell viability counter screen (AID 1346977); further: nearly all actives have a fitted effect of over 50% in size
In short: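 Tox21 qHTS format; PXR-Luc HepG2, 2,000/well, charcoal-stripped FBS 5%. Cpd exposure 24hr. Read: CellTiter-Fluor fluorescence, multiplexed with luciferase.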

[13] = target: Nuclear receptor subfamily 1 group I member 2 (Rattus norvegicus) (UniProt Q9R1A7); assay: Rat pregnane X receptor (rPXR) activation by small molecules, qHTS assay (AID 1346983); conditions: rPXR luciferase reporter cells, One-Glo luminescence, 24 h; hits give high values; further: nearly all actives have a fitted effect of over 20% in size
In short: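 Cell-based rPXR luciferase reporter assay, 2,000 cells per well, rested 5hr at 37 C before compound addition in DMSO, then 24 hr at 37 C. One-Glo reagent was added and luminescence read after 30 min at room temperature.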

[14] = target: Nuclear receptor subfamily 1 group I member 2 (Homo sapiens) (UniProt O75469); assay: CYP3A4 induction through human pregnane X receptor (PXR) by small molecules, qHTS assay (AID 1346984); further: nearly all actives have a fitted effect of over 40% in size
In short: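 qHTS, concentration-response format: HepG2 DPX-2 line, PXR/CYP3A4-luc. Exposure 24 h, 37C. Substrate Luciferin-IPA 3uM final, 3 h. Detection One-Glo, 30 min RT.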

[15] = target: Nuclear receptor subfamily 1 group I member 2 (Homo sapiens) (UniProt O75469); assay: Human pregnane X receptor (PXR) activation by small molecules, qHTS assay (AID 1346985); further: nearly all actives have a fitted effect of over 40% in size
In short: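 DPX-2 cells (HepG2 co-transfected with a PXR response element and a CYP3A4-promoter luciferase construct) were seeded at 2,000 per well, rested 5 hr at 37C, then exposed to DMSO-dissolved compounds for 24 hr. Activation was read as luciferase luminescence.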

Chain of Cytochrome P450 1A2 (Homo sapiens) (P05177 whole entry, looked up): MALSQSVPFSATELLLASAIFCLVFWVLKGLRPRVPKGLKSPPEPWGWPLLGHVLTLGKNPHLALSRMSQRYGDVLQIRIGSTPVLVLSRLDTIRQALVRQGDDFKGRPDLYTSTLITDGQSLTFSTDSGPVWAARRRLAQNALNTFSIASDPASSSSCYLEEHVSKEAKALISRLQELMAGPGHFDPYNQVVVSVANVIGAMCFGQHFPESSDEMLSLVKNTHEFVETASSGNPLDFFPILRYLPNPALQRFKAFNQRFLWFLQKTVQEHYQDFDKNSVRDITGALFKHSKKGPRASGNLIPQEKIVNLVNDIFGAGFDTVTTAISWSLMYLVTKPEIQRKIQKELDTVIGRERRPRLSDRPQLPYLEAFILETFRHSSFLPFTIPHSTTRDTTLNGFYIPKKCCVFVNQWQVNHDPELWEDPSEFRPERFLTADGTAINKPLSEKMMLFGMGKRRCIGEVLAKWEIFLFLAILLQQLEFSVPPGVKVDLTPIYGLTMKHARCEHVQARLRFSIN
Chain of Cytochrome P450 2C9 (Homo sapiens) (P11712 whole entry, looked up): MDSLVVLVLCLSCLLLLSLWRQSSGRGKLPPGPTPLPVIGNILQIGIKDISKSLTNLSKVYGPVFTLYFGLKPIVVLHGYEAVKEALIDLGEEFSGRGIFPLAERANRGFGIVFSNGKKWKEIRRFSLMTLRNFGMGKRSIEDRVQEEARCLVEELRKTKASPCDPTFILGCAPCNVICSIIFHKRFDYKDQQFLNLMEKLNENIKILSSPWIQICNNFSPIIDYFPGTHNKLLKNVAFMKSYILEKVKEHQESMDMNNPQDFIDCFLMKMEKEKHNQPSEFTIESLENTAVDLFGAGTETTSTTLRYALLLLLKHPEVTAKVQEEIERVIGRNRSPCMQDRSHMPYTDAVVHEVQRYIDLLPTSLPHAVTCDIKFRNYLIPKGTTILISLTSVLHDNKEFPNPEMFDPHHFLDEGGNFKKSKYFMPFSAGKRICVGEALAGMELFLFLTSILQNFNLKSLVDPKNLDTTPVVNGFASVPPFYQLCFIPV
Chain of Nuclear receptor subfamily 1 group I member 2 (Homo sapiens) (O75469 whole entry, looked up): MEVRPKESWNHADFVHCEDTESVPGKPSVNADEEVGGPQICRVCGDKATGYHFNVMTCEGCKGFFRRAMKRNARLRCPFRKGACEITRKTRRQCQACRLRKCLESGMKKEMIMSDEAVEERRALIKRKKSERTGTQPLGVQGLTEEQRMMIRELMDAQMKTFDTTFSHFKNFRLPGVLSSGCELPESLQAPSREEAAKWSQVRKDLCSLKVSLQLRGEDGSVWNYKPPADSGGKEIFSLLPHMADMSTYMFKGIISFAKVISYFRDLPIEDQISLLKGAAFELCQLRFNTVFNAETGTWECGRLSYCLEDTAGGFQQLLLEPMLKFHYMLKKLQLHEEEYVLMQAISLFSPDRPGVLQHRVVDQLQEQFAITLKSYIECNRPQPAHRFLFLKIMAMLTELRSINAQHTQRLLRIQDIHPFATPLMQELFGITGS
Chain of Cytochrome P450 3A4 (Homo sapiens) (P08684 whole entry, looked up): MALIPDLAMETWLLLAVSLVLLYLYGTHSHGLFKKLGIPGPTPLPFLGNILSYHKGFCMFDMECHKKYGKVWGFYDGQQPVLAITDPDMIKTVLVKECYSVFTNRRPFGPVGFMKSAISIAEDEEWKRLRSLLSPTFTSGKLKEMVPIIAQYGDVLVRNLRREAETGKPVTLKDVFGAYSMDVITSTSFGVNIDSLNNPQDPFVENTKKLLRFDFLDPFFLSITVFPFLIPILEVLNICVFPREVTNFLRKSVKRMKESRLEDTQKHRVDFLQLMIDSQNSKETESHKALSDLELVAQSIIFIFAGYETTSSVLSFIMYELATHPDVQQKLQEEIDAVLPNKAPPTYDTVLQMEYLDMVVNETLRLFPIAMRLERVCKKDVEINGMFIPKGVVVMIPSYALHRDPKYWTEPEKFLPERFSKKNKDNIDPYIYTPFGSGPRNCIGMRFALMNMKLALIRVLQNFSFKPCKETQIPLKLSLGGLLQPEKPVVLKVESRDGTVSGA
Chain of Nuclear receptor subfamily 1 group I member 2 (Rattus norvegicus) (Q9R1A7 whole entry, looked up): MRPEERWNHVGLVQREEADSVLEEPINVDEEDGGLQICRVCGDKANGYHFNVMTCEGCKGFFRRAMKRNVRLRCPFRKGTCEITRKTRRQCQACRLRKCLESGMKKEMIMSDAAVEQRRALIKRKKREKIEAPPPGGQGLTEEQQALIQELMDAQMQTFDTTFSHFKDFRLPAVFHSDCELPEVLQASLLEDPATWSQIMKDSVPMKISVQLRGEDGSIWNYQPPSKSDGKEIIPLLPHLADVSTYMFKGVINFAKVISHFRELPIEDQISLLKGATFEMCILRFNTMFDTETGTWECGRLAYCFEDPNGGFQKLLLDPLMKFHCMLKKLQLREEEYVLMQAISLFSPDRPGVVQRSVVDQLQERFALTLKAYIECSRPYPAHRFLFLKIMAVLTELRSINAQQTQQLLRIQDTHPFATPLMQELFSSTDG
Chain of Cytochrome P450 2D6 (Homo sapiens) (P10635 whole entry, looked up): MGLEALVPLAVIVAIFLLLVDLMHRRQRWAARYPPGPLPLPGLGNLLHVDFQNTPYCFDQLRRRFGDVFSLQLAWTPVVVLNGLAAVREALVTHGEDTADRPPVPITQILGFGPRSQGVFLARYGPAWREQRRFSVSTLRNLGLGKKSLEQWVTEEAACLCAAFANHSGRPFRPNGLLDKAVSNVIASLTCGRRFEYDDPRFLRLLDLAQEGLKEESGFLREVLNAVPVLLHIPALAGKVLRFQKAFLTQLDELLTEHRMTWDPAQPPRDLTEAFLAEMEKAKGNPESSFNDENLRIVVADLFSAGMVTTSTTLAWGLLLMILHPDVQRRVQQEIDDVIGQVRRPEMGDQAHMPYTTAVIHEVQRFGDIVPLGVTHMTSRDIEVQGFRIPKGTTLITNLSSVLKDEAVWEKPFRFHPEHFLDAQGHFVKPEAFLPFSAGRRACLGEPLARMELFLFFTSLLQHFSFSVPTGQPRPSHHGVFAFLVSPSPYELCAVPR
Chain of Cytochrome P450 2C19 (Homo sapiens) (P33261 whole entry, looked up): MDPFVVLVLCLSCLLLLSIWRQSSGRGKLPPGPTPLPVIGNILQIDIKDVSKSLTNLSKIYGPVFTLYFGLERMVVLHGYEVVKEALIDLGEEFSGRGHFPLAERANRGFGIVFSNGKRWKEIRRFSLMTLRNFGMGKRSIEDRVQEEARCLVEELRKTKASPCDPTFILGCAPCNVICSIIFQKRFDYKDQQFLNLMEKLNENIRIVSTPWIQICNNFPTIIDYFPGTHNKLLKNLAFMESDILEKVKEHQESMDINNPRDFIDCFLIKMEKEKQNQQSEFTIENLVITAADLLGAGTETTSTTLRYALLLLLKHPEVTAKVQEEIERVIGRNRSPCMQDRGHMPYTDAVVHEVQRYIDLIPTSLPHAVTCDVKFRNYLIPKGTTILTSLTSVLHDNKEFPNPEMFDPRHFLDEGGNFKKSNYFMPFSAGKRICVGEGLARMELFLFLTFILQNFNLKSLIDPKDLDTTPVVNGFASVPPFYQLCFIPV
Chain of Voltage-gated inwardly rectifying potassium channel KCNH2 (Homo sapiens) (Q12809 whole entry, looked up): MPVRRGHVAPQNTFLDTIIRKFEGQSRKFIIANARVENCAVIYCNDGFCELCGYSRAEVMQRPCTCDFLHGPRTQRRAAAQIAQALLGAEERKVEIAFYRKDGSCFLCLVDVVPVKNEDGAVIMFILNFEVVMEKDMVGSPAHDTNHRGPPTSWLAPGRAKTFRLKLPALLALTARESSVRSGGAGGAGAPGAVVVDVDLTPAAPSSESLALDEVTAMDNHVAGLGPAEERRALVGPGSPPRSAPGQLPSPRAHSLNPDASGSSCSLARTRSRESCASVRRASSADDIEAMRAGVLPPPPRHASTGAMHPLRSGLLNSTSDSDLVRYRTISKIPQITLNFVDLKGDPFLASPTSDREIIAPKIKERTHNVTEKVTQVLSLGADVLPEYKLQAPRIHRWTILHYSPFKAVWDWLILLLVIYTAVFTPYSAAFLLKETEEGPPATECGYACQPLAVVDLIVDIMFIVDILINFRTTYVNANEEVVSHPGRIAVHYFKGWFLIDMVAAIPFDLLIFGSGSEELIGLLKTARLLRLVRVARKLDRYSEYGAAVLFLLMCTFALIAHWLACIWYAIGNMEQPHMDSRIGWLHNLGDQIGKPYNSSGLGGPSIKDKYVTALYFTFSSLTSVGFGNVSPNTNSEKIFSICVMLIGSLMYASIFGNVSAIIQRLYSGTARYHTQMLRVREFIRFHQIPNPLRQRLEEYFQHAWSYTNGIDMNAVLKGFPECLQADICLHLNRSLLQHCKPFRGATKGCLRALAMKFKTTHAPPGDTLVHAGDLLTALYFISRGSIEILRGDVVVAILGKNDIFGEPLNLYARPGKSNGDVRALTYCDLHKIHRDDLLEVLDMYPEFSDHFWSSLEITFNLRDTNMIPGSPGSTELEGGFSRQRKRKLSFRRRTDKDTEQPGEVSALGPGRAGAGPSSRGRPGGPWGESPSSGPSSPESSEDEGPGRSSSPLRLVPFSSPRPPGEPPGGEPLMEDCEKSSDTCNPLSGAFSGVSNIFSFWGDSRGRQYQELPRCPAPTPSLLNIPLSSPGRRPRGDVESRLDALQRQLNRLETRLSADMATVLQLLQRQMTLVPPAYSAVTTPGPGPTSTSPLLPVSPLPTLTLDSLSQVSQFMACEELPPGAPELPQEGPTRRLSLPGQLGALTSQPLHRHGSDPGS

O=C(O)CCCc1ccccc1
Potency [1]: inactive
Potency [2]: inactive
outcome [3]: inactive
Potency [4]: inactive
Potency [5]: inactive
Potency [6]: inactive
Potency [7]: inactive
Potency [8]: inactive
Potency [9]: inactive
Potency [10]: inactive
Potency [11]: inactive

Nc1nc2c(ncn2COC(CO)CO)c(=O)[nH]1
Potency [12]: inactive
Potency [4]: inactive
Potency [5]: inactive
max activation [13]: 0.872%
Potency [14]: inactive
Potency [15]: inactive
Potency [6]: inactive
Potency [7]: inactive
Potency [8]: inactive
Potency [9]: inactive
Potency [10]: inactive
Potency [11]: inactive

O=c1cc(-c2ccccc2)oc2ccccc12
Potency [12]: inactive
Potency [2]: 68.2 µM (active)
outcome [3]: inactive
Potency [5]: 54.5 µM (active) and 24.2 µM (active)
Potency [7]: 31.7 µM (active) and 7.92 µM (active)
Potency [8]: 17.8 µM (active) and 15.4 µM (active)
Potency [9]: 317 nM (active) and 477 nM (active)
Potency [10]: inactive
Potency [11]: inactive

COc1ccccc1OCC(O)CN1CCN(CC(=O)Nc2c(C)cccc2C)CC1 (configuration not stated)
Potency [12]: inactive
Potency [2]: inactive
outcome [3]: inactive
Potency [4]: inactive
Potency [5]: inactive
Potency [6]: 13.8 µM (active)
Potency [7]: inactive
Potency [9]: inactive
Potency [10]: inactive

CC(=O)Nc1ccc(S(N)(=O)=O)cc1
Potency [12]: inactive
Potency [2]: inactive
Potency [4]: inactive
Potency [5]: inactive
Potency [6]: inactive
Potency [8]: inactive
Potency [9]: inactive
Potency [10]: inactive
Potency [11]: inactive

CN1CCN(c2cc3c(cc2F)c(=O)c(C(=O)O)cn3-c2ccc(F)cc2)CC1
Potency [1]: inactive
Potency [2]: inactive
outcome [3]: inactive
Potency [4]: inactive
Potency [5]: inactive
max activation [13]: -3.97%
Potency [14]: inactive
Potency [15]: inactive
Potency [6]: inactive
Potency [7]: inactive
Potency [8]: inactive
Potency [9]: inactive
Potency [10]: inactive
Potency [11]: inactive

CCO/C([O-])=N/c1c[n+](N2CCOCC2)no1
Potency [12]: inactive
Potency [5]: inactive
max activation [13]: 0.703%
Potency [14]: inactive
Potency [15]: inactive
Potency [6]: inactive
Potency [7]: inactive
Potency [8]: inactive
Potency [9]: inactive
Potency [10]: inactive
Potency [11]: inactive

CCC=O
Potency [12]: inactive
Potency [2]: inactive
outcome [3]: inactive
Potency [4]: inactive
Potency [5]: inactive
Potency [7]: inactive
Potency [8]: inactive
Potency [10]: inactive
Potency [11]: inactive

Cc1c(O)cccc1O
Potency [12]: inactive
Potency [2]: inactive
outcome [3]: inactive
Potency [5]: inactive
Potency [6]: inactive
Potency [10]: inactive
Potency [11]: 32.5 µM (active)

CCC(C)S (configuration not stated)
activity change, negative = cytotoxicity [12]: 2.43% [at 3.27 µM]
activation [5]: -2.18% [at 3.27 µM]
activity change, negative = inhibition [7]: 8.24% [at 4.07 µM]
activity change, negative = inhibition [8]: -9.04% [at 4.07 µM]
activity change, negative = inhibition [10]: 1.71% [at 2.72 µM]
activity change, negative = inhibition [11]: 2.72% [at 4.07 µM]

C=CCOCC(CC)(CO)COCC=C
Potency [12]: inactive
Potency [2]: inactive
outcome [3]: inactive
Potency [5]: inactive
Potency [6]: inactive
Potency [7]: 3.99 µM (active)
Potency [8]: 25.2 µM (active)
Potency [9]: 28.3 µM (active)
Potency [10]: inactive

ClC(Cl)(Br)Br
Potency [12]: inactive
outcome [3]: inactive
Potency [4]: inactive
Potency [5]: inactive
Potency [6]: 39.2 µM (active)
Potency [7]: inactive
Potency [8]: inactive
Potency [9]: inactive
Potency [10]: inactive
Potency [11]: inactive

CC(C)=CCCC(C)CC(=O)O (configuration not stated)
Potency [12]: inactive
outcome [3]: inactive
Potency [5]: inactive
Potency [7]: 35.6 µM (active)
Potency [8]: 63.3 µM (active)
Potency [10]: inactive
Potency [11]: inactive

Cc1cnc(NS(=O)(=O)c2ccc(N)cc2)nc1
Potency [1]: inactive
Potency [2]: inactive
outcome [3]: inactive
Potency [4]: inactive
Potency [5]: inactive
Potency [6]: inactive
Potency [7]: inactive
Potency [8]: inactive
Potency [9]: inactive
Potency [10]: inactive
Potency [11]: inactive

O=Cc1cccc([N+](=O)[O-])c1
Potency [12]: inactive
Potency [2]: inactive
outcome [3]: inactive
Potency [5]: inactive
Potency [7]: inactive
Potency [8]: inactive
Potency [9]: 39.7 µM (active)
Potency [10]: inactive
Potency [11]: inactive

CC(C)CNCC(C)C
Potency [1]: inactive
Potency [2]: inactive
outcome [3]: inactive
Potency [4]: inactive
Potency [5]: inactive
Potency [6]: inactive
Potency [7]: inactive
Potency [8]: inactive
Potency [9]: inactive
Potency [10]: inactive
Potency [11]: inactive

c1ccc(CC2=NCCN2)cc1
Potency [1]: inactive
Potency [2]: inactive
outcome [3]: inactive
Potency [4]: inactive
Potency [5]: inactive
max activation [13]: -1.57%
Potency [14]: inactive
Potency [15]: inactive
Potency [8]: inactive
Potency [9]: inactive
Potency [10]: inactive
Potency [11]: inactive

CCOC(=O)c1ccc(C)cc1
Potency [1]: inactive
Potency [2]: inactive
outcome [3]: inactive
Potency [4]: inactive
Potency [5]: inactive
Potency [6]: inactive
Potency [7]: inactive
Potency [8]: inactive
Potency [9]: inactive
Potency [10]: inactive
Potency [11]: inactive

OCCCC1CCCCC1
Potency [12]: inactive
Potency [2]: inactive
outcome [3]: inactive
Potency [4]: inactive
Potency [5]: inactive
Potency [7]: inactive
Potency [8]: inactive
Potency [9]: inactive
Potency [10]: inactive
Potency [11]: inactive

N#Cc1ccc(C2CCCc3cncn32)cc1 (configuration not stated)
Potency [12]: inactive
Potency [2]: inactive
Potency [5]: inactive
Potency [6]: 12.7 µM (active)
Potency [7]: 12.7 µM (active)
Potency [9]: inactive
Potency [10]: inactive

C=C[Si](OC(=C)C)(OC(=C)C)OC(=C)C
Potency [1]: inactive
Potency [2]: inactive
outcome [3]: inactive
Potency [4]: inactive
Potency [5]: inactive
Potency [6]: inactive
Potency [7]: 39.9 µM (active)
Potency [8]: inactive
Potency [9]: inactive
Potency [10]: inactive

CC/C=C\CCOC(C)=O
Potency [12]: inactive
outcome [3]: inactive
Potency [5]: inactive
Potency [7]: inactive
Potency [8]: inactive
Potency [9]: inactive
Potency [10]: inactive
Potency [11]: inactive

— PubChem BioAssay (Tox21)
